In assay [1] the target is Serine/threonine-protein kinase MRCK alpha (Homo sapiens) (UniProt Q5VT25). Conditions: at 0.1 µM.
Assay [2] shares this target. The conditions noted are these: at 1 µM.
Assay [3] addresses Serine/threonine-protein kinase MRCK beta (Homo sapiens) (UniProt Q9Y5S2). The conditions noted are these: at 0.1 µM.
For assay [4] the target is unchanged. Conditions: at 1 µM.
Assay [5] concerns the target Ribosomal protein S6 kinase alpha-5 (Homo sapiens) (UniProt O75582). Conditions: at 0.1 µM.
For assay [6] the target is unchanged. Conditions: at 1 µM.
Assay [7] has as its target Ribosomal protein S6 kinase alpha-4 (Homo sapiens) (UniProt O75676). The conditions noted are these: at 0.1 µM.
The target is the same in assay [8]. The conditions noted are these: at 1 µM.
For assay [9], the target named is Ribosomal protein S6 kinase beta-1 (Homo sapiens) (UniProt P23443). Conditions: at 0.1 µM.
The target is the same in assay [10]. Conditions: at 1 µM.

Molecules are shown by their SMILES.

Sequence of Ribosomal protein S6 kinase beta-1 (Homo sapiens) (P23443 whole entry, looked up): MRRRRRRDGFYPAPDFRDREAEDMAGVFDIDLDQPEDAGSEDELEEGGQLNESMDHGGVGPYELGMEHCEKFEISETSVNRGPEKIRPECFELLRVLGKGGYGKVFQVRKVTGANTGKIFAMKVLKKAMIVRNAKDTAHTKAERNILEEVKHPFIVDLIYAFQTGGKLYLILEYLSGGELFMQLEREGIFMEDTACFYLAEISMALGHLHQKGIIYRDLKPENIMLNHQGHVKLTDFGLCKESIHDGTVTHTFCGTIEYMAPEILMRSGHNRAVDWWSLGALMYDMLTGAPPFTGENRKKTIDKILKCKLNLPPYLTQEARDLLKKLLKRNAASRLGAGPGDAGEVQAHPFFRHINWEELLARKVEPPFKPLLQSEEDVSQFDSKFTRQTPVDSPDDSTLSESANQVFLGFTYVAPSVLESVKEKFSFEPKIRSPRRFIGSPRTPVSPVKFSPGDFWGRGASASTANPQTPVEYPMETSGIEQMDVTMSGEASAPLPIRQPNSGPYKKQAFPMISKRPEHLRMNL
Sequence of Ribosomal protein S6 kinase alpha-5 (Homo sapiens) (O75582 whole entry, looked up): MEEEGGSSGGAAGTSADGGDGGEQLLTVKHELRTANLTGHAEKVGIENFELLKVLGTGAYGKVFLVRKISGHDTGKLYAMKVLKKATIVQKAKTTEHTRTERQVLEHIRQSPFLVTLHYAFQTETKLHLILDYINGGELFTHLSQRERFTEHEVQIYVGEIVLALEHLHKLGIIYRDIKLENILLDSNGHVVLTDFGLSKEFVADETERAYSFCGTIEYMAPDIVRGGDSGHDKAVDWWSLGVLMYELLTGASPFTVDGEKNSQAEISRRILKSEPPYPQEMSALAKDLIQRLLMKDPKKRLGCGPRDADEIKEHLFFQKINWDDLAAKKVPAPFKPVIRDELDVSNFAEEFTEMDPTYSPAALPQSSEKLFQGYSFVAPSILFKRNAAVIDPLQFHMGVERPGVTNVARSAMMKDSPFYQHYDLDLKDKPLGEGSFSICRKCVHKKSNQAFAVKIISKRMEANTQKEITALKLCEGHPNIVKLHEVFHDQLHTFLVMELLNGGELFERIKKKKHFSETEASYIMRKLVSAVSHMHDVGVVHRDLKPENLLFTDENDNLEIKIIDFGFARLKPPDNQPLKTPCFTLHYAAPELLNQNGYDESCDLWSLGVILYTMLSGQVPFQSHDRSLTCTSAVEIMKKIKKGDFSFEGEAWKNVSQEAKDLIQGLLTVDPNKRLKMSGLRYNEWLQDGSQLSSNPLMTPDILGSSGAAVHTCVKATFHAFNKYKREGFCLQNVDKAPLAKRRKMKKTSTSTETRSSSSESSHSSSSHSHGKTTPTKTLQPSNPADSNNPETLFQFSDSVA
Sequence of Ribosomal protein S6 kinase alpha-4 (Homo sapiens) (O75676 whole entry, looked up): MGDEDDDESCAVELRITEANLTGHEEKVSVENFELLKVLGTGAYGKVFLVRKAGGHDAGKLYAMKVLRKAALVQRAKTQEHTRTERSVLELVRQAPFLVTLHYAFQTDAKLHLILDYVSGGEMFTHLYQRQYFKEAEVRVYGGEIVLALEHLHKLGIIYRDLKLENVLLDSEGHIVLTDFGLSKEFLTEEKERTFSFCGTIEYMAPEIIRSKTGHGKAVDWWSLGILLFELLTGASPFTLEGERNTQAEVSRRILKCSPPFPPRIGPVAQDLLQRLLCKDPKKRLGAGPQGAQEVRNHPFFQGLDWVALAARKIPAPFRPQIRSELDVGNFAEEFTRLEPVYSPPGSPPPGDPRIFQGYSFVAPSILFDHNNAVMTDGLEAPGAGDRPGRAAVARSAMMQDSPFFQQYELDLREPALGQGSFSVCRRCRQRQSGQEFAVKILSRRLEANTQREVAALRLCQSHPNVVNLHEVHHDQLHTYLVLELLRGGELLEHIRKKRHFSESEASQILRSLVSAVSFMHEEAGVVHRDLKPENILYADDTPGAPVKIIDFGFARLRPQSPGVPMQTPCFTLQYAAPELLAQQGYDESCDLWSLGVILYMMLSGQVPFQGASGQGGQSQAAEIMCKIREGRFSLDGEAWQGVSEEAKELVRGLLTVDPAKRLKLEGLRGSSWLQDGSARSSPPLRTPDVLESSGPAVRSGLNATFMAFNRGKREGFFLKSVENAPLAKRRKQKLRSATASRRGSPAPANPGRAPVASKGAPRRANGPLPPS
Sequence of Serine/threonine-protein kinase MRCK alpha (Homo sapiens) (Q5VT25 whole entry): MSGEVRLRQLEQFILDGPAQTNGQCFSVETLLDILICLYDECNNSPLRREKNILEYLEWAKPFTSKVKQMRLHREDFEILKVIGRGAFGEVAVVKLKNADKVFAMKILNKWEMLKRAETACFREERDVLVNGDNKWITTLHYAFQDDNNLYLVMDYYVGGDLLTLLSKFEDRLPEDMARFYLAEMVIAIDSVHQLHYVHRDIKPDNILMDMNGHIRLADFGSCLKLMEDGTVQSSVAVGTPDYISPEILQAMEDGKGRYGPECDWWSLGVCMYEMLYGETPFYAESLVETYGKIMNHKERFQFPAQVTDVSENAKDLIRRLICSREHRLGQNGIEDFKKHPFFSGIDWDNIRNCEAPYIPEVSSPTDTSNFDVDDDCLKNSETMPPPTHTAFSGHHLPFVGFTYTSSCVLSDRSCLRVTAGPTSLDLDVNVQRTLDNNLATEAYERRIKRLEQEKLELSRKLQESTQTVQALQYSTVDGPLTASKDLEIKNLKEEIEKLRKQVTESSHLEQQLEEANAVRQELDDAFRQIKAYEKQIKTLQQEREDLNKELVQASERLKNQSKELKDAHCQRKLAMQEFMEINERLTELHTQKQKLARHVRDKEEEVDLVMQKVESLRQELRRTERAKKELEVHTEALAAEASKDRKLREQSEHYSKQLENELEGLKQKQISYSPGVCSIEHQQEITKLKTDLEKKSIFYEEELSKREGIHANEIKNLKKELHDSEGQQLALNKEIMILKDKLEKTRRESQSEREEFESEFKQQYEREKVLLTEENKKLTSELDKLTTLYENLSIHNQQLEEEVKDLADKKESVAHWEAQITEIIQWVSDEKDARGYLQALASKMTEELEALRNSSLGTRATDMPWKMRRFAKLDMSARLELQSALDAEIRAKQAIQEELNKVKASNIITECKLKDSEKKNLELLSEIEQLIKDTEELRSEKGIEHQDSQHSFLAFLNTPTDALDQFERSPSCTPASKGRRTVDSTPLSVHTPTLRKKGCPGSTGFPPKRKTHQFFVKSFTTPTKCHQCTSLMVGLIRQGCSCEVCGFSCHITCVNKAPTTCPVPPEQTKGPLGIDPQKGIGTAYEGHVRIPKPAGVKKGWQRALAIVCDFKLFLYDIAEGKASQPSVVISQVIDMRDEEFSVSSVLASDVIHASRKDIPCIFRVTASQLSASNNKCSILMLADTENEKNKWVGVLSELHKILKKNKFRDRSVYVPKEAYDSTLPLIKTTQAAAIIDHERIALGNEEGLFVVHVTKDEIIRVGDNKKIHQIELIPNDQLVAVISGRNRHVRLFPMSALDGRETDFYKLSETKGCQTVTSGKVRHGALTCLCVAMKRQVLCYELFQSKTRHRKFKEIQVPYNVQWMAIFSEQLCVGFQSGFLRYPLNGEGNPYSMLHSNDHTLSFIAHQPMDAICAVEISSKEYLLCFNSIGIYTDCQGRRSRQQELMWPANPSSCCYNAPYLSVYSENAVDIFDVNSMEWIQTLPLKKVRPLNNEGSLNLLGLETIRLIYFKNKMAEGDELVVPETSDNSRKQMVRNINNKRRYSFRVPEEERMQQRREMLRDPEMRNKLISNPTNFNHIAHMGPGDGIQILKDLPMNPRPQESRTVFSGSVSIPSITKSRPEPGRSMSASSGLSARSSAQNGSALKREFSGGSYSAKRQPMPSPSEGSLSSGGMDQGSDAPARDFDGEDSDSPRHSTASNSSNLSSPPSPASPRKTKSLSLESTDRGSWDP

As for `COc1cccc(-n2ncc3c(N/N=C/c4cccc(F)c4)ncnc32)c1`, the inhibition – broadly, the change of the read-out against control, counted positive when it falls – is 0.1% in assay [1]; -0.68% in assay [2]; 1.2% in assay [3]; 0.38% in assay [4]; 0.41% in assay [5]; -0.25% in [6]. The inhibition in assay [7] is 2.4%; in assay [8], 2.89%; in assay [9], 0.65%; in assay [10], 2.01%.

Consider `COc1cc2ncn(-c3cc(O[C@H](C)c4ccccc4Cl)c(C(N)=O)s3)c2cc1OC`, for which the inhibition in assay [1] was 1.89%; in assay [2], 5.55%; in assay [3], 0.35%; in [4], 1.02%; in assay [5], -1.18%; in assay [6], 3.73%. For the same compound, the inhibition in [7] stood at 4.32%; in assay [8], 13.8%; in assay [9], 1.42%; in [10], 4.7%.

On to `CS(=O)(=O)CCNCc1nc(-c2ccc3ncnc(Nc4ccc(F)c(Cl)c4)c3c2)cs1`, for which the inhibition in [1] is 1.82%; in assay [2] it was 3.22%; in [3], -0.31%; in [4], -0.48%; in [5], 1.46%; in [6], 6.15%. In addition, the inhibition is 1.32% in [7], 1.96% in [8], -0.63% in [9] and 1.77% in assay [10].

With `O=C(Nc1n[nH]c2nc(-c3ccco3)c(Br)cc12)C1CC1`, the inhibition in [1] is 0.4%; in assay [2], -0.6%; in [3], 1.27%; in assay [4], 0.57%; in assay [5] it was 3.55%; in assay [6], 1.89%. The inhibition came out at 0.7% in [7], 2.64% in [8], 1.19% in assay [9] and 2.07% in [10].

Take `Cc1ccc(C(=O)NC2CCCCC2)cc1-c1ccc(C(=O)NCC2CC2)cc1`: the inhibition in assay [1] came out at 1.04%; in assay [2] it was 0.21%; in [3], 1.37%; in [4] it was 1.51%; in assay [5] it was 2.76%; in assay [6] it was 3.23%. The inhibition was 1.19% in [7], 2.43% in assay [8], -0.26% in assay [9] and 0.99% in [10].

Regarding `CCn1c(-c2nonc2N)nc2c(C#CC(C)(C)O)nc(CN3CCCC3)cc21`, the inhibition came to 2.53% in assay [1]; 0.11% in assay [2]; 1.98% in assay [3]; 4.91% in assay [4]; 0.29% in assay [5]; 3.07% in assay [6]. The inhibition in assay [7] is 2%; in assay [8] it was 6.06%; in assay [9], 0.33%; in assay [10], 1.37%.

As to `Cc1nn(C)c2cc(N(C)c3ccnc(Nc4cccc(S(N)(=O)=O)c4)n3)ccc12`, the inhibition is -1.1% in assay [1]; 2.42% in assay [2]; 1.01% in [3]; 3.81% in assay [4]; 10.5% in [5]; 11.1% in [6]. Also, the inhibition in assay [7] is 4.88%; in assay [8] it was 6.94%; in assay [9], 2.3%; in assay [10], 2.85%.

As to `Fc1cccc(COc2ccc(Nc3ncnc4sc(-c5cccs5)cc34)cc2Cl)c1`, the inhibition in [1] was 1.75%; in assay [2], 2.49%; in assay [3], 1.14%; in [4], 1.28%; in [5], -5.35%; in [6], -7.37%. Also, the inhibition in assay [7] was 1.59%; in assay [8] it was 1.29%; in assay [9], -0.02%; in [10] it was 0.68%.

Turning to `COc1ccc(-c2nn3ncccc3c2-c2ccnc(Nc3ccc(Cl)c(C(F)(F)F)c3)n2)cc1`, the inhibition in assay [1] was -0.16%; in assay [2] it was 3.43%; in [3], -1.37%; in [4], 0.06%; in assay [5], 1.49%; in assay [6], 1.69%. In addition, the inhibition in [7] stood at 0.22%; in [8], 2.02%; in [9], 0.17%; in [10] it was 2.22%.

For the compound `Cc1cccc(-c2n[nH]cc2-c2ccc3ncccc3n2)n1`, the inhibition was determined as 0.34% in [1]; 0.69% in assay [2]; 0.87% in assay [3]; 1.36% in assay [4]; 0.79% in assay [5]; 0.35% in [6]. Also, the inhibition in [7] is 1.84%; in assay [8], 0.64%; in assay [9], 0.55%; in assay [10], -0.68%.

As to `NC(=O)c1ccc(-c2nc(-c3ccccn3)c(-c3ccc4c(c3)OCO4)[nH]2)cc1`, the inhibition in assay [1] is 0.14%; in [2], 2.49%; in assay [3] it was 1.08%; in assay [4], 0.59%; in [5], 1.5%; in assay [6], 1.56%. For the same compound, the inhibition in assay [7] is 2.14%; in assay [8], 4.23%; in assay [9], 1.26%; in assay [10] it was 2.46%.

Consider `CN(C)c1cc2c(Nc3ccc4nc(Cc5ccccc5)[nH]c4c3)ncnc2cn1`, for which the inhibition was -0.16% in assay [1]; 1.32% in assay [2]; 0.33% in assay [3]; 0.93% in [4]; 4.14% in assay [5]; 4.53% in [6]. Also, the inhibition is 1.93% in assay [7], 2.96% in [8], 2.15% in assay [9] and 4.96% in assay [10].

Consider `CCn1c(-c2nonc2N)nc2ccncc21`, for which the inhibition in [1] was 1.72%; in [2] it was 1.13%; in assay [3], 0.86%; in assay [4], 0.41%; in assay [5] it was 1.63%; in [6], 2.9%. Moreover, the inhibition in [7] stood at 0.33%; in [8], 2.82%; in assay [9], 1.28%; in assay [10], 3.8%.

On to `CCn1c(-c2nonc2N)nc2cnc(Oc3cccc(NC(=O)c4ccc(OCCN5CCOCC5)cc4)c3)cc21`, for which the inhibition in assay [1] stood at 6.6%; in [2] it was 42.3%; in [3], 17.8%; in [4], 59%; in assay [5] it was 66.8%; in [6], 78.1%. Moreover, the inhibition in [7] was 56.7%; in assay [8], 76.7%; in assay [9] it was 84.6%; in assay [10] it was 93%.

Turning to `COc1ccccc1Nc1ncc(-c2ccccc2)o1`, the inhibition in assay [1] was -5.48%; in assay [2] it was -2.78%; in assay [3], 0.73%; in [4], 0.66%; in assay [5] it was -3.3%; in assay [6], -5.77%. Further, the inhibition was 4.65% in [7], 2.42% in assay [8], 1.36% in assay [9] and 2.44% in [10].

In the case of `COc1ccc(-c2ccncc2)cc1C(N)=O`, the inhibition is 3.16% in assay [1]; 6.38% in assay [2]; -0.49% in assay [3]; 2.83% in assay [4]; 9.33% in [5]; 10.5% in [6]. Also, the inhibition in assay [7] was 2.85%; in [8], 5.28%; in [9], 1.79%; in [10], 4.79%.

On to `COc1cc(C)c(NC(=O)CN(C)C)cc1Nc1nc(Nc2cccc(F)c2C(N)=O)c2cc[nH]c2n1`, for which the inhibition in assay [1] was -0.22%; in assay [2], 2.53%; in assay [3], -0.26%; in assay [4], 1.65%; in [5], 1.58%; in assay [6], 0.97%. Further, the inhibition in assay [7] was -0.16%; in assay [8] it was 2.07%; in assay [9], 2.03%; in assay [10], 3.01%.
